# From PubChem BioAssay AID1159571 (Broad Institute, 2015)
# Results with a measured potency or affinity are listed apart. Active and inactive are the calls of the source. No rule for the calls is given here.
# Assay: growth inhibition of PfATP4-mutant resistant parasites – NITD609-resistant line, SYBR Green, dry powder, dose response (AID 1159571)
# Conditions: P. falciparum ATP4 D1247Y mutant growth; series mostly up to 19.5 µM
row,Compound,outcome
1,COc1ccc(S(=O)(=O)Nc2ccc3c(c2)CC(=O)N([C@@H](C)CO)C[C@H](C)[C@H](CN(C)S(=O)(=O)c2ccc(OC)cc2)O3)cc1,inactive
2,Cc1ccccc1-c1ccccc1[C@H]1[C@@H](C#N)N(C(=O)c2ccccc2)[C@@H]1CO,inactive
3,O=C(NC[C@@H]1CC[C@H]2[C@H](CN2Cc2cc(-c3ccccc3)on2)O1)c1ccc2c(c1)OCO2,inactive
4,COc1cccc(C#Cc2ccc([C@H]3[C@@H](CO)N(C(=O)c4ccccn4)[C@H]3C#N)cc2)c1,inactive
5,C[C@@H]1CN([C@H](C)CO)C(=O)c2cccc(NC(=O)c3ccc(-c4nccs4)cc3)c2O[C@H]1CN(C)Cc1ccc(C(F)(F)F)cc1,inactive
